# Experimental data as given in PubChem BioAssay (NCI).
# About 83,000 compounds went through this panel and 20% of them were active in at least one assay; those are over-represented in the sample as a whole.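 Cells were grown in 96-well plates and exposed to the test compound at a single concentration for 48 hours; results are reported as percent growth, with values below 10 considered active.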 A number with no mark means an inactive call. Activity calls are given as the source filed them.
# Tested on: A498 renal
# Assay: NCI-60 one-dose screen, 48 h (100 = growth as untreated, 0 = no growth, -100 = all killed)
# Conditions: 10 µM
row,SMILES,growth
1,CCOC(=O)[C@@H](C)C[C@H](Cc1ccccc1)NC(=O)c1csc([C@@H](C[C@H](C(C)C)N(C)C(=O)[C@H](CC)NC(=O)[C@H]2CCCCN2C)OC(C)=O)n1,-13.5% (active)
2,CCN(CCO)C(Cc1ccccc1)c1ccccc1 (stereo not given),96.3%
3,C1CCC([PH+](C2CCCCC2)C2CCCCC2[PH+](C2CCCCC2)C2CCCCC2)CC1.O=C(C1[CH-]CCCC1)C1CCCC[N-]1.[Au] (stereo not given),-51.3% (active)
4,Cn1cc(-c2csc(-c3cn(CCN4CCOCC4)c4ccc(F)cc34)n2)c2cccnc21,68.1%
5,O=[N+]([O-])c1cc(I)cc([N+](=O)[O-])c1,111%
6,O=[N+]([O-])CC(O)C(Cl)(Cl)Cl (stereo not given),87.3%
7,N#C[S-].[Au+].c1ccc(CN2[CH-]N(Cc3ccccc3)C(c3ccccc3)=C2c2ccccc2)cc1,-37.3% (active)
8,CC[C@H](NC(=O)[C@H]1CCCCN1C)C(=O)N(C)[C@H](C[C@@H](OC(C)=O)c1nc(C(=O)N[C@@H](Cc2ccccc2)C[C@H](C)C(=O)O)cs1)C(C)C,-8.18% (active)
9,CC(=O)O[C@H](C[C@H](C(C)C)N(C)C(=O)[C@@H](NC(=O)[C@H]1CCCCN1C)C(C)C)c1cccc(C(=O)N[C@@H](Cc2ccccc2)C[C@H](C)C(=O)O)n1,-13.2% (active)
10,[Cl][Hg][c]1cc[c]([Hg][Cl])o1,109%
11,Clc1ccc(N2COOC3(OOC2)C2CC4CC(C2)CC3C4)cc1,96.8%
12,COC(=O)[C@@H](C)C[C@H](Cc1ccccc1)NC(=O)c1nc([C@@H](C[C@H](C(C)C)N(C)C(=O)[C@@H](NC(=O)[C@H]2CCCCN2C)C(C)C)OC(C)=O)sc1C,-19.3% (active)
13,CC(C)(N)Cc1ccccc1,111%
14,CC1=C(CCCOC(=O)CN)C2=C(C)C3(CC3)[C@@](C)(O)C(=O)C2=C1,94.7%
15,COC(=O)[C@@H](C)C[C@H](Cc1ccccc1)NC(=O)c1csc(CC[C@H](C(C)C)N(C)C(=O)[C@@H](NC(=O)[C@H]2CCCCN2C)C(C)C)n1,0.74% (active)
16,[Au+].[N-]=C=O.c1ccc(CN2[CH-]N(Cc3ccccc3)C(c3ccccc3)=C2c2ccccc2)cc1,112%
17,CNCc1cccnc1,104%
18,CC(=O)O[C@H](C[C@H](C(C)C)N(C)C(=O)[C@@H](NC(=O)[C@H]1CCCCN1C)C(C)(C)C)c1nc(C(=O)N[C@@H](Cc2ccccc2)C[C@H](C)C(=O)O)cs1,-6.47% (active)

row,SMILES,growth
1,C[C@@H]1O[C@@H](O[C@H]2C[C@@H](O)[C@]3(CO)C4C(CC[C@]3(O)C2)[C@@]2(O)CC[C@H](C3=CC(=O)OC3)[C@@]2(C)C[C@H]4O)[C@H](O)[C@H](O)[C@H]1O (stereo not given in full),-6.39% (active)
2,Nc1ccc(Cl)cc1,103%
3,Fc1cccc(NCOOC2(OOCNc3cccc(F)c3)CCCCC2)c1,92.4%
4,COC(=O)[C@@H](NC(=O)c1cn(CCC2CCCCC2)c2ccccc12)C(C)(C)C,84.2%
5,CCOc1ccccc1C(=O)OCC(Cl)(Cl)Cl,88.5%
6,CCOP(=O)(Cc1ccc(C#N)cc1)OCC,98%
7,C[C@]12CC[C@H]3[C@@H](CC[C@]4(O)C[C@@H](O[C@@H]5O[C@H](CO)[C@@H](O[C@@H]6OC[C@@H](O)[C@H](O)[C@H]6O)[C@H](O)[C@H]5O)CC[C@]34C=O)[C@@]1(O)CC[C@@H]2C1=CC(=O)OC1,-9.04% (active)
8,O=P(N1CC1)(N1CC1)N1CCc2ccccc21,106%
9,COc1cc([C@@H]2c3cc4c(cc3[C@H](OC(C)=O)[C@H]3COC(=O)[C@H]23)OCO4)cc(OC)c1OC,-7.56% (active)
10,COC(=O)[C@@H](C)C[C@H](Cc1ccc(F)cc1)NC(=O)c1csc([C@@H](C[C@H](C(C)C)N(C)C(=O)[C@@H](NC(=O)[C@H]2CCCCN2C)C(C)C)OC(C)=O)n1,-3.94% (active)
11,N#C[Se]CCN1C(=O)c2ccccc2C1=O,-12.5% (active)
12,O=[N+]([O-])c1c(Br)sc(Br)c1[N+](=O)[O-],111%
13,CN1C(=O)C(=Cc2cn(CCCCCCn3c4ccccc4c(=O)c4ccccc43)c3ccccc23)C(=O)N(C)C1=O,110%
14,CCCCCCCC[n+]1ccc2ccccc2c1,93.1%
15,COC(=O)C12CC(NC(=O)c3csc([C@@H](C[C@H](C(C)C)N(C)C(=O)[C@@H](NC(=O)[C@H]4CCCCN4C)C4CC4)OC(C)=O)n3)(C1)C2,-5.31% (active)
16,Cn1cc(-c2csc(-c3cn(CCCCN4CCCCC4)c4ccccc34)n2)c2cccnc21,81%
17,CC1(C)N=C(N)N=C(N)N1c1ccc(CCC(=O)Nc2ccc(S(=O)(=O)F)cc2)c(Cl)c1,34.8%
